43 sequences from publication PMC7819943, “Rice protein-binding microarrays: a tool to detect cis-acting elements near promoter regions in rice” can be followed below.

Whole data set: some 35,000 sequences, median “fluorescence intensity (a.u.)” near 10,000, cut for the highest 2% near 52,000. Many of the other results were omitted from the sample, so the highest values are more common in it than they were.

The assay has as its target T1, OsWOX13 (Oryza sativa, UniProt Q5QMM3 1-267).
T1 sequence: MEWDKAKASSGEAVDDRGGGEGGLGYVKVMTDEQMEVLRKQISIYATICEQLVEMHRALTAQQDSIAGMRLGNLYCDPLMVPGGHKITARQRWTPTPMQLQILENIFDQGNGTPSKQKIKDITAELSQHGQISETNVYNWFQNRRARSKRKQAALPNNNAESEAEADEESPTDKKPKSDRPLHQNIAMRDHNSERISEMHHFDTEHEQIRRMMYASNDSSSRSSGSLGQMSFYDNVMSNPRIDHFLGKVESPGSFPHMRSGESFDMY
As to the kind of experiment: protein-binding microarray (RPBM); PBS, 2% BSA, 51.3 ng/ul salmon testes DNA, 50 uM zinc acetate, 200 nM TF, 25 C, 1 h; high values mean tight binding. Conditions: protein: recombinant; tags: N-terminal polyhistidine and DsRed monomer fusion (pET32a); label: CyDye5-dUTP incorporated in the synthesized complementary strand; 3' TTTTT single-stranded linker to array surface; dsDNA, one strand shown. An outline of the steps: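 The binding signal is fluorescence intensity per array feature (arbitrary units). Readings came from an Axon 4000B scanner after a washed, 2% BSA-blocked, double-stranded custom Agilent array had been incubated for 1 h at 25 °C with 200 nM protein and 50 µM zinc acetate. The protein was a Ni–NTA-purified transcription factor fused N-terminally to polyhistidine and DsRed, expressed in E. coli BL21-CodonPlus.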
Turning to “CCATTACGTGATCACAGATTGATCAAGAAATGCTTGACGACGGAGTCACCTAGTGCAG”, the binding signal was 19600 fluorescence intensity (a.u.).

On to “CATTGAATGTTTGGACACTAATTATAAATATTAAACGTAGCGGAGTCACCTAGTGCAG”, for which the binding signal was 9090 fluorescence intensity (a.u.).

Regarding “TTTGGGATTATTATAATCTAGATTATTGAGTCATATTACTCGGAGTCACCTAGTGCAG”, the binding signal is 10300 fluorescence intensity (a.u.).

On to “AGTATAATTATGTTTAGAATGGATTAATTGTAATGTAAAGCGGAGTCACCTAGTGCAG”, for which the binding signal is 38600 fluorescence intensity (a.u.).

“CTGGAATGAGTGGTGGTTGATTGTTTAGTGTTTACTGTTCCGGAGTCACCTAGTGCAG”: the binding signal is 18500 fluorescence intensity (a.u.).

As for “AAGTTTGATTGAAATTGGAACGATGTGACGGAAAAGTTGACGGAGTCACCTAGTGCAG”, the binding signal is 35100 fluorescence intensity (a.u.).

Consider “TGTGAGTGATCAAATAATTGATCATAATTTTCTATCGATTCGGAGTCACCTAGTGCAG”, for which the binding signal is 37500 fluorescence intensity (a.u.).

With “CATCCATCCAACTTAATTTGACAGCAACTCACTGCAGCTTCGGAGTCACCTAGTGCAG”, the binding signal is 12000 fluorescence intensity (a.u.).

With “CTCTCTCTCTGATTAGTTAATTGAATACATTGTAAGGGCCCGGAGTCACCTAGTGCAG”, the binding signal is 41200 fluorescence intensity (a.u.).

In the case of “CCCAATTAATTACAATGGGCCACACGCTCGTGGCCCAACTCGGAGTCACCTAGTGCAG”, the binding signal is 10900 fluorescence intensity (a.u.).

In the case of “ATGAATAAGCTATTAGATTGACTATAGATAAATTGGAGCTCGGAGTCACCTAGTGCAG”, the binding signal was 18200 fluorescence intensity (a.u.).

Take “ACACTAACAAATCAATTTTCTCTACCCACCACTCCTGAATCGGAGTCACCTAGTGCAG”: the binding signal is 8890 fluorescence intensity (a.u.).

Turning to “GATGTGATTGAAAGTTTGTGTGTGTATGACAGTTTGATGTCGGAGTCACCTAGTGCAG”, the binding signal was 61700 fluorescence intensity (a.u.).

With “AGTAATTTACTTGCTAGCTTGCAACTATTTCTTAGTACATCGGAGTCACCTAGTGCAG”, the binding signal is 3460 fluorescence intensity (a.u.).

On to “CTGCACAGTTAATTAAAGGAAAACTGGCGAAAACCCGGCACGGAGTCACCTAGTGCAG”, for which the binding signal is 8360 fluorescence intensity (a.u.).

Consider “GATGAAACATATATTGACTGTAACATGTAGATTACATGATCGGAGTCACCTAGTGCAG”, for which the binding signal was 6110 fluorescence intensity (a.u.).

Take “TTGACTATAATTGATTTGGATAGTTGGCTATAATAAACCTCGGAGTCACCTAGTGCAG”: the binding signal is 54500 fluorescence intensity (a.u.).

“CTTTAGTCTCTGACACTAATTTAGAGTATTAAATATAGACCGGAGTCACCTAGTGCAG”: the binding signal is 3810 fluorescence intensity (a.u.).

Regarding “ATTCTGATTGGCAAGTTGGTTATTCCTTTTCTGATTGGTTCGGAGTCACCTAGTGCAG”, the binding signal was 60700 fluorescence intensity (a.u.).

On to “ACCGTGATTACGGTAATTGGAAATATAAAAGAGATGGGAGCGGAGTCACCTAGTGCAG”, for which the binding signal was 56800 fluorescence intensity (a.u.).

For “CTCAAGCTTAATTAAGCTCGTAATCTCATATAACCTCTTTCGGAGTCACCTAGTGCAG”, the binding signal is 57900 fluorescence intensity (a.u.).

For “ATCCCTAATACGATTTACATGATTAGAGGAGAGACAATTTCGGAGTCACCTAGTGCAG”, the binding signal was 4470 fluorescence intensity (a.u.).

Turning to “GTTGATGTGATGGAAAATGACTGAAGATTGGATCTAAACTCGGAGTCACCTAGTGCAG”, the binding signal is 31100 fluorescence intensity (a.u.).

Regarding “CCGGATTGCTGGATCATTTTCTTCTCGGCCCATTGGACTCCGGAGTCACCTAGTGCAG”, the binding signal is 3410 fluorescence intensity (a.u.).

As to “ATAATGGATTGCTTGTTCCAGCACTGAATGTGCTGCCAAGCGGAGTCACCTAGTGCAG”, the binding signal was 6550 fluorescence intensity (a.u.).

In the case of “TGTTGTTAGATGATAAAACATGATTAATATTTTATGCGTGCGGAGTCACCTAGTGCAG”, the binding signal was 3610 fluorescence intensity (a.u.).

With “CCATGATTTGACAATGTGATGCTACAGTAAACATTTGCTACGGAGTCACCTAGTGCAG”, the binding signal is 42800 fluorescence intensity (a.u.).

Turning to “AGGACTACTATAATTGCAACTGAAATAAAACCTTGGCTTGCGGAGTCACCTAGTGCAG”, the binding signal was 5450 fluorescence intensity (a.u.).

For “CTGATTGATTTAGCGGCTCAACATATATACCAAGGCGGCGCGGAGTCACCTAGTGCAG”, the binding signal was 61100 fluorescence intensity (a.u.).

Take “TTAAAATTATTTTATAATTAATATTTATTATTATTATTAGCGGAGTCACCTAGTGCAG”: the binding signal was 12400 fluorescence intensity (a.u.).

Consider “CCTGTTGATTGGATATCTGGAACCTGAAATCCTGAATACGCGGAGTCACCTAGTGCAG”, for which the binding signal was 55800 fluorescence intensity (a.u.).

For “ATAAATAAATACTCTAATTGCAAGCAACCAACGTCCCAACCGGAGTCACCTAGTGCAG”, the binding signal was 5780 fluorescence intensity (a.u.).

For “CCCCAAATCCCACTCCAATCACCACCGCTTCTTCTCCTCCCGGAGTCACCTAGTGCAG”, the binding signal was 6580 fluorescence intensity (a.u.).

With “TTTCAAATCAAATCCAATCCTCCTCCTCCAGATCTCTCCACGGAGTCACCTAGTGCAG”, the binding signal was 3410 fluorescence intensity (a.u.).

In the case of “CCTCCTGTTAACTCGTATCACCTCCCTCCCTCACTGAACCCGGAGTCACCTAGTGCAG”, the binding signal is 7850 fluorescence intensity (a.u.).

As to “GCCTAAGATAATTGATAAGAGTGCTTAAAGTGTACAACCGCGGAGTCACCTAGTGCAG”, the binding signal was 37500 fluorescence intensity (a.u.).

With “CTAAAATTACATATGTAATTTAGGCACTTACATATGTAATCGGAGTCACCTAGTGCAG”, the binding signal was 19500 fluorescence intensity (a.u.).

As to “TTTGGGTGTTAGTGTCTTAATTAGTGTGTGAGCCCCATCCCGGAGTCACCTAGTGCAG”, the binding signal was 3790 fluorescence intensity (a.u.).

For the sequence “AATTGATTTATTTTGAAACAGAGAGAATACAGTTTATTTACGGAGTCACCTAGTGCAG”, the binding signal is 32400 fluorescence intensity (a.u.).

For the sequence “ATTAGCGCATGATTAATTGATTATTAACTATTTTAAACTTCGGAGTCACCTAGTGCAG”, the binding signal is 27400 fluorescence intensity (a.u.).

For “TTTTGATTGCACCTTGCTTCTCGTATACACCCTCACCTATCGGAGTCACCTAGTGCAG”, the binding signal is 22200 fluorescence intensity (a.u.).

“TTTTGTGATAGATTTTATATTAAATATATAGTTTTGTTTTCGGAGTCACCTAGTGCAG”: the binding signal was 23400 fluorescence intensity (a.u.).

As to “TCCACAATTTGCTAATCATATTTCTGTTGATAATGATAATCGGAGTCACCTAGTGCAG”, the binding signal was 7820 fluorescence intensity (a.u.).
